“And” between values parts separate entries of the source, which are not always exact repeats. Identical values can stand only once. Out of some 34,000 compounds screened, about 290 (0.85%) showed an effect of 50% or more. The full list was thinned out, with strong results kept by preference.
Test system: Plasmodium falciparum
Experiment: Plasmodium falciparum sporozoite viability assay
Assay type: functional, organism-based
Set-up: scale not given: in the data most compounds retested in dose-response had high values

SMILES	Percent Effect [%]	Percent Effect (10 mM as filed; unlikely as a test dose)
O=C(c1[nH]nc(C2CC2)c1Cl)N1CCCC1	–	-32.9% and -32.97%
COc1ccccc1OCCC(=O)N1CCCCC1c1nccs1 (stereo not given)	-5.924	–
CN(CC(=O)NCC1CCCO1)Cc1nc2c(s1)CCCC2 (stereo not given)	–	56.93% and 58.41%
c1ccc2nc(N3CCOC(Cn4cccn4)C3)cnc2c1 (stereo not given)	7.131	–
O=c1cc(N2CCNCC2)cnn1CCc1ccc(F)cc1	–	-29.24% and -24.74%
CC(c1ccncn1)N(C)Cc1cc2cc3c(cc2[nH]c1=O)OCO3 (stereo not given)	–	36.77% and 42.23% and 61.28%
Cc1nccn1C1CCCN(C(=O)Cc2cn3ccccc3n2)C1 (stereo not given)	3.916	–
CC(C)c1cc(NC(=O)c2ccc(NC3CC3)nc2)[nH]n1	15.54	–
CC1CN(CC(=O)Nc2nccs2)CCN1Cc1nccn1C (stereo not given)	-1.162	–
CCc1noc(CN(Cc2ccc3c(c2)OCO3)C2CCCC2)n1	–	55.13% and 62.45% and 59.26%
CC(NCC(=O)NCC(=O)Nc1ccc(F)cc1)c1cccs1 (stereo not given)	0.1791	–
COc1cccc(-c2ccnc(C3CCNCC3)c2)c1	4.65	–
Cc1cccc(NC(=O)c2sccc2C)n1	7.103	–
Clc1ccc2nc(N3CCC(NCCCC4CCOC4)CC3)sc2c1 (stereo not given)	–	74.93% and 78.72%
CN(C)c1ccc(CC2COCCN(Cc3nccn3C)C2)nn1 (stereo not given)	-1.339	–
COc1c(C2CCCN2CC(=O)Nc2nc(C)cs2)c(C)nn1C (stereo not given)	-5.597	–
Cc1nc(C(NC(=O)c2cc(C(C)C)[nH]n2)c2ccccc2)n[nH]1 (stereo not given)	1.665	–
COc1ccc(NC(=O)c2ccc(CN3CC[C@H](O)C3)cc2)c(OC)n1	–	-15.85% and -8.926%
O=C(NCC1CCCO1)c1nc2c(s1)CCCN2C(=O)C1CC1 (stereo not given)	-5.565	–
Cc1cncc(NC(=O)c2ccc(CN3CCCC(C(N)=O)C3)cc2)c1 (stereo not given)	–	-5.227% and 10.36%
Cc1[nH]ccc1C(=O)Nc1cccc(CN2CCC(O)CC2)c1	11.84	–
Cl.Clc1ccccc1CN1CCc2nc(C3CCCNC3)ncc2C1 (stereo not given)	2.109	–
COCC(=O)N1CCOC(c2ccc(N(C)C)cn2)C1 (stereo not given)	-1.133	–

SMILES	Percent Effect [%]	Percent Effect (10 mM as filed; unlikely as a test dose)
O=C1CCCN1CC1CCCCN1C(=O)Nc1cccnc1 (stereo not given)	7.898	–
COc1ccc(C(CO)NC(=O)Nc2cccc(F)c2)cc1 (stereo not given)	–	72.06% and 80.87%
CC(C(=O)NCc1ccnc(N2CCOCC2)c1)n1cccn1 (stereo not given)	3.476	–
Cc1nc(-c2c(C)noc2C)cc(C2CCN(S(=O)(=O)N(C)C)CC2)n1	10.55	–
Cc1oc(C)c(C(=O)NCc2ccccc2CN(C)C)c1C	1.894	–
Cc1nn(C)c(C)c1C1CCCN1c1ncnc2sccc12 (stereo not given)	-0.7353	–
Cn1cnc2c1CCN(c1ccnc(-c3ccccc3)n1)C2	–	23.08% and 36.96% and 19.93%
COCc1noc(-c2ccc(N3CCCC3c3nccs3)nc2)n1 (stereo not given)	12.02	–
COC1CN(C(=O)CC(C)C)CCC(=O)N(C)c2ccccc21 (stereo not given)	-36.78	–
Cc1ccc(CN2Cc3nccn3CC(Cn3cccn3)C2)s1.O=C(O)C(F)(F)F (stereo not given)	14.89	–
CC(O)CNCc1ccc(OCc2ccc3c(c2)OCCO3)cc1.Cl (stereo not given)	–	88.95% and 91.02% and 83.06%
CC(O)CN1CCN(Cc2csc(-c3cnn(C)c3)n2)CC1 (stereo not given)	8.176	–
Cc1ccnc(NC(=O)c2[nH]nc(C(C)C)c2Br)c1	–	109% and 104.4% and 105.9%
CC/N=c1\nc(NCC)nc2n1C(O)(Nc1cc(C)ccc1C)CS2 (stereo not given)	–	-7.651% and -13.62%
Cc1noc(C2CCCN(C(=O)c3ccc(N(C)C)nc3)C2)n1 (stereo not given)	8.423	–
CC(NC(=O)NCCCc1n[nH]c(N)c1C#N)c1ccccc1F (stereo not given)	14.69	–
CCCOC(=O)N1CCn2nc(-c3nc4ccccc4n3C)cc2C1	–	47.05% and 19.27%
COC(=O)Nc1ccc(CNc2cncc(-n3cccn3)n2)cc1	-0.1023	–
COc1cccc(-c2noc(C3CCN(Cc4cn(C)nc4C)C3)n2)c1 (stereo not given)	–	82.7% and 74.22% and 69.73%
Cc1cccc2sc(NC(=O)CN3CCCC(O)(CO)C3)nc12 (stereo not given)	–	-25.02% and -31.47%
COc1ccc(S(=O)(=O)N2C[C@@H]3CN(C)CCO[C@@H]3C2)cc1	1.798	–
O=C(c1cnccn1)N1CCN(Cc2csc(-c3ccccc3)n2)CC1	9.607	–
CC(C)c1noc(C(C)Nc2nccc(CCC(F)(F)F)n2)n1 (stereo not given)	–	1.671% and -0.3266%

SMILES	Percent Effect [%]	Percent Effect (10 mM as filed; unlikely as a test dose)
CCNc1cc2c(nn1)CCN(C(=O)c1ccc3c(c1)OCO3)C2	6.984	–
Cc1ccccc1C(C(=O)O)N(C)CC1CCOCC1 (stereo not given)	-26.36	–
COC(=O)c1sc(NCc2ccc(N3CCC(O)CC3)c(F)c2)nc1Cl	–	-24.87% and -16.11% and -1.959%
O=C(O)C(F)(F)F.O=C1COC2(CCN(Cc3ccoc3)CC2)CN1c1ccsc1	-2.422	–
CCN1CCN(c2ccc(CNC(=O)Cc3c(C)noc3C)cn2)CC1	9.727	–
CC(=O)N1N=C(c2ccccc2)OC1C(=O)NCCc1ccc(O)cc1 (stereo not given)	3.916	–
CN1C(=O)[C@H]2CC[C@@H]1CN(Cc1cccc(OCc3ccccn3)c1)C2	–	-14.17% and -8.272%
COc1ccc(S(=O)(=O)NC(=O)COC2CCCCC2)cc1C	-5.465	–
CCCNC(=O)c1cc(C2CCCN(Cc3ccccn3)C2)no1 (stereo not given)	2.586	–
Cc1cccc(CN2CCCCC2c2n[nH]cc2-c2cc(C)no2)c1.Cl (stereo not given)	–	-21.49% and -8.887% and 2.992%
C[C@]1(O)CN(CCO)CC[C@@H]1Oc1cccc(F)c1	17.57	–
Cc1cc(C(=O)O)cc(S(=O)(=O)Nc2ccc3c(c2)OCCCO3)c1C	–	3.546% and -0.5757% and 17.55%
COc1ccc(CNCc2c(C)nn(C)c2N2CCOCC2)cc1	–	-16.18% and -2.312% and -16.24%
COCCN(C)c1ccc(NCc2cscn2)nc1	–	95.11% and 93.26%
CNC(=O)[C@@H]1CCO[C@@H]2CCN(CCc3ccccc3)C[C@H]21.O=C(O)C(F)(F)F	14.59	–
O=C(CCOc1ccccc1F)N1CCC(O)CC1	–	-2.056% and -15.58% and -4.248%
CSc1nnc(CNC(=O)Nc2ccccc2F)n1C	-0.259	–
COc1ccc(-c2ccc(C3CNCCO3)nc2)cc1.Cl (stereo not given)	–	82.18% and 93.08% and 86.88%
c1ccc(-c2noc(CN3CCc4c(ncn4C4CC4)C3)n2)nc1	–	42.55% and 46.63%
Cc1ccc(-n2nnc(C(=O)NCC(F)(F)F)c2C2CC2)cc1	-7.493	–
Cc1cc(CN2CCC3(CC2)C(=O)NCCN3CC2CC2)oc1C	-0.5945	–
c1csc(-c2nc(CN3CCOC(Cn4cncn4)C3)cs2)c1 (stereo not given)	–	44.25% and 56.8% and 40.33%
Cc1cccc(CN2CCCn3c(nnc3CN3CCCC3=O)C2)n1.O=C(O)C(F)(F)F	-1.313	–

SMILES	Percent Effect [%]	Percent Effect (10 mM as filed; unlikely as a test dose)
O=C(CCn1cc(Cl)cn1)Nc1ccc2c(c1)OCCO2	–	65.57% and 50.96%
Cc1nccc(N2CCCC(C)(C(=O)NC3CCCC3)C2)n1 (stereo not given)	2.213	–
COc1ccc(Br)c(C(=O)NCC2CC2)c1	3.186	–
c1cnc(-c2nc(CN3CCN(CC4CC4)CC3)cs2)nc1	–	84.72% and 73.85% and 60.32%
Cc1cccc(Nc2cc(C3CCCN(CC(N)=O)C3)ccn2)n1.O=CO.O=CO (stereo not given)	–	98.38% and 92.39% and 79.92%
Cc1nc(C)n(C2CCCN(C(=O)c3csc(CC(C)C)n3)C2)n1 (stereo not given)	0.06439	–
O=C(Nc1ccc(N2CCCC2)nc1)N1CCc2sccc2C1	–	-10.47% and -0.9103% and 2.706%
COc1ccccc1CNC(=O)CNCCn1cc(C)cn1	7.81	–
Cc1c[nH]nc1C1CCN(C(=O)C2CCOCC2)C1 (stereo not given)	-9.491	–
CCc1ccc(C(=O)NCc2ccnc(N3CCN(C)CC3)c2)o1	8.293	–
c1coc(-c2noc(CN3CCc4c(ncn4C4CC4)C3)n2)c1	–	9.104% and 3.38%
CCOCc1nn(CC2CC2)c2c1CN(Cc1cccs1)CC2.O=C(O)C(F)(F)F.O=C(O)C(F)(F)F	6.48	–
O=C(O)[C@@H]1CCN(C(=O)Cc2ccccn2)[C@@H]1c1ccc(F)cc1	2.558	–
Cl.c1cc(OCc2ccc3c(c2)OCO3)ccc1CNC1CC1	–	33.09% and 60.95% and 82.86%
CN(C)CCNC(=O)C1Cc2nc(-c3ccccc3)sc2N1CC1CC1.O=C(O)C(F)(F)F (stereo not given)	–	63.41% and 51.04% and 49.77%
Cc1ccc(CCNC(=O)Nc2cc(C(F)(F)F)c[nH]c2=O)o1	-6.166	–
CN(C)C(=O)CN1CCC2(CC1)CN(S(C)(=O)=O)Cc1ccccc1O2	-23.82	–
O=C(NCC1CC1)[C@H]1C[C@H]2OCC[C@H]2N(Cc2ccoc2)C1	-11.2	–
Cc1nc(C)c(CNC(=O)N2CCc3ccccc3C2CO)s1 (stereo not given)	-12.91	–
CCN(CC)c1ccc(NC(=O)NCC2CCOC2)cn1 (stereo not given)	–	-11.53% and -8.697%
CC(CN1CCC(CCO)CC1)n1cnc2ccccc21 (stereo not given)	–	-16.85% and -31%

— ChEMBL document CHEMBL3988442, “University of Dundee, Small-Polar-MMV Screening Library” (2021)
